According to PubChem BioAssay AID602313 (National Center for Advancing Translational Sciences (NCATS), 2012):
The whole screen tested about 390,000 compounds, of which about 760 (0.19%) were called active. Not shown: some 3% with an inconclusive outcome. Shown is part of a subset that was picked to be rich in actives. Unmarked numbers belong to inactive results. Calls follow the shape of the dose curve; as a rule, active = well fitted inhibition curve with a large enough effect; inconclusive = small, poorly fitted or top-dose-only effect; inactive = flat fitted curve, though single readings scatter.

Experiment: qHTS for Inhibitors of Vif-A3F Interactions: qHTS; also: nearly all actives have a fitted effect of over 65% in size; as to activity, negative = active: % of control where 0% means no effect
Conditions: HeLa A3F-eYFP + Vif (tagged APOBEC3F with the HIV-1 protein that degrades it), YFP fluorescence increase; series mostly up to 46.1 µM; activity, negative = active: at the top concentration
Source text: The recent discovery and characterization of host restriction factors, which provide a potent defense to invading retroviruses, has provided new targets for antiviral drug development. APOBEC3G (A3G) and APOBEC3F (A3F) are potent cytidine deaminases that block HIV-1 replication; HIV-1 expresses the Vif protein, which counteracts A3G and A3F by binding to them and inducing their proteasomal degradation. The Vif-A3G and Vif-A3F interactions provide two potential targets for development of small molecules which can interfere with the ability of Vif to degrade A3G or A3F. […] To identify inhibitors that can interfere with Vif mediated degradation of A3G and A3F, we have developed Hela cell lines that stably express A3G or A3F tagged with eYFP at the C-terminal end (A3G-eYFP or A3F-eYFP, respectively) and Vif. In the absence of an inhibitor, Vif induces degradation of A3G-eYFP and A3F-eYFP, and the cells are not fluorescent. In the presence of an inhibitor, it is expected that Vif will be unable to degrade A3G-eYFP and/or A3F-eYFP, resulting in an increase in yellow fluorescence. In this assays Vif A3F was screened against the Molecular Library Small Molecule Repository (MLSMR). NIH Chemical Genomics Center [NCGC] NIH Molecular Libraries Probe Centers Network [MLPCN] MLPCN Grant: MH093245 Assay Submitter (PI): Vinay Pathak, National Cancer Institute
5 uL of 700 cells/well of A3F-YFP cells are dispensed into black, clear bottom plates. The plates are incubated overnight at 37 deg C. 23 nL of compounds are added by pintool. The plates are incubated overnight at 37 deg C and then read on the TTP Acumen (Ex 488/ Em 500-530).
Potency is read from the fitted curve at half-maximal effect.

Row | Compound | Potency | activity, negative = active [%]
1 | O=C(Cc1ccc(Cl)cc1)Nc1ccc2nn(-c3ccc(Cl)cc3)nc2c1 |  | 2.37
2 | CCOC(=O)c1c(N)n(-c2cccc(C)c2C)c2nc3ccccc3nc12 |  | 3.14
3 | COc1ccc(NC(=O)CSc2nnc(-c3nnn(-c4ccc(F)cc4)c3C)o2)cc1 |  | -6.99
4 | O=C(OC12CC3CC(CC(C3)C1)C2)c1ccc(NCc2cc(O)ccc2O)cc1 | 22.4 µM (active) | 
5 | CCOC(=O)c1ccc(NC(=O)CC2C(=O)N(c3cccc(OC)c3)C(=O)N2C2CCCCC2)cc1 (centres undefined) |  | 0.959
6 | COc1cc(OC)c(OC)cc1/C=C/c1nc2ccccc2c(=O)n1-c1ccc(Br)c(C)c1 |  | 0.934
7 | COc1cccc(CNC(=O)C2CCC(CNS(=O)(=O)c3cccs3)CC2)c1 (centres undefined) |  | 3.35
8 | C=CCNC(=S)N/N=C/c1ccc(C)s1 |  | -16.6
9 | Cc1ccc(NC(=O)c2nc(S(=O)(=O)Cc3cccc(C)c3)ncc2Cl)cc1 |  | -12.2
10 | NNC(=O)c1oc2nc(-c3ccccc3)cc(-c3ccco3)c2c1N | 11.2 µM (active) | 
11 | CCCOc1ccc(-c2cccc(NS(=O)(=O)c3ccccc3)c2)nn1 |  | 1.12
12 | CC(OC(=O)CN1C(=O)C2CCCCC2C1=O)C(=O)Nc1ncc(Cl)cc1Cl (centres undefined) |  | -3.06
13 | O=C(CC1Nc2ccccc2NC1=O)Nc1ccccc1 (centres undefined) | 12.6 µM (active) | 
14 | CCCCNC(=O)C1CCCN(c2nnc(C)c3c(C)n(-c4ccc(Cl)cc4)nc23)C1 (centres undefined) |  | 0.0194
15 | Cc1cc(=O)n(CC(=O)Nc2cccc([N+](=O)[O-])c2)c(-n2nc(C)cc2C)n1 |  | 3.02
16 | Cc1cc(C)c2oc(-c3cccc(NC(=O)c4cccc(F)c4)c3C)nc2c1 |  | 1.45
17 | O=C(COc1ccccc1F)Nc1ccc(C(=O)OCc2cc(=O)n3nc(C4CC4)sc3n2)cc1 |  | -0.892
18 | CCOc1ccc(CNC(=O)C2CCCN(S(=O)(=O)N(CC)c3ccc(OCC)cc3)C2)cc1 (centres undefined) |  | 0.581
19 | CCOC(=O)c1cccc(NC(=O)c2cc(S(=O)(=O)N3CCCC(C)C3)cn2C)c1 (centres undefined) |  | -5.21
20 | O=C(Nc1ccccc1F)C(c1ccccc1)N1Cc2ccccc2C1=O (centres undefined) |  | -3.86
21 | COc1ccc(Nc2ncc(C(=O)Nc3cc(C)ccc3OC)c3ccccc23)cc1 |  | -10.3
22 | COc1cc(NS(=O)(=O)c2cccs2)cc(OC)c1 |  | -5.81
23 | CNC(=S)N/N=C/c1ccc(N2CCOCC2)s1 | 1.12 µM (active) | 
24 | CC(=O)N/C(=N/c1nc(C)cc(C)n1)Nc1ccc(F)cc1F |  | -7.66
25 | Cc1nc2c(-c3ccccc3)c(C)nn2c(C)c1CCC(=O)NCCc1ccccc1 |  | -7.66

Row | Compound | Potency | activity, negative = active [%]
26 | Cc1cc(C)cc(NS(=O)(=O)c2cc3c(cc2C)NC(=O)CO3)c1 |  | 3.35
27 | CC(C)c1ccc(NC(=O)c2ccc(Cn3nc(N4CCN(c5ccccc5)CC4)ccc3=O)o2)cc1 |  | 0.981
28 | O=C(/C=C/c1ccccc1)Nc1cc(-c2nc3cc(Cl)ccc3o2)ccc1Cl |  | -2.35
29 | Cc1cccc(-c2nnc(SCC(=O)N3CCCc4ccccc43)o2)c1 |  | 4.4
30 | COC(=O)c1cc(C)sc1NC(=O)CC1Nc2ccccc2NC1=O (centres undefined) |  | -8
31 | CC1=C(c2ccc(Cl)cc2)S(=O)(=O)N=C1N1CCN(c2cc(C)ccc2C)CC1 |  | -2.17
32 | Cc1ccc(S(=O)(=O)N(CC(=O)Nc2ccc(Cl)cc2Cl)c2ccccc2C)cc1 |  | -4.14
33 | Cc1ccc(Nc2c(-c3ccc(C)cc3)nc3cnccn23)cc1 |  | -7.53
34 | S=C(NN=Cc1ccccn1)Nc1ccccn1 | 11.2 µM (active) | 
35 | Fc1ccc(-n2ncc3c(Nc4ccc(Oc5ccccc5)cc4)ncnc32)cc1 |  | -29
36 | CCCCn1c(N)c(N(CC(C)C)C(=O)c2ccc(Br)o2)c(=O)[nH]c1=O |  | -12.4
37 | COc1ccccc1NC(=O)c1oc2ccccc2c1NC(=O)C(C)C |  | -14.6
38 | COc1cc(NC(=O)c2cc3ccc4cccnc4c3[nH]2)cc(OC)c1OC |  | -2.39
39 | CCNC(=O)c1cc2n(n1)CCCN(Cc1ccc(C)cc1)C2=O |  | -0.301
40 | O=C(C[n+]1ccc2c(c1)nnn2-c1ccccc1)c1ccc(Cl)cc1 |  | -10.2
41 | CCOc1ccc(N(Cc2ccccc2)C(=O)c2nc(S(C)(=O)=O)ncc2Cl)cc1 |  | 5.15
42 | COc1ccc(-c2noc(CSc3nc(C)cc(=O)[nH]3)n2)cc1OC |  | 0.209
43 | CCOc1ccccc1NC(=O)Cn1nnc(C(=O)Nc2ccc(C)c(C)c2)c1N |  | -8.19
44 | COC(=O)c1cnc(Nc2cc(C)ccc2OC)c2ccccc12 | 31.6 µM (active) | 
45 | Cc1cc(C)nc(-n2nc(C)cc2NC(=O)c2ccc(F)cc2F)n1 | 12.6 µM (active) | 
46 | O=C(Nc1cccc2c1N(C(=O)c1ccco1)CCC2)c1ccco1 |  | -2.72
47 | O=C1c2ccccc2S(=O)(=O)c2cc(N3CCN(c4ccccn4)CC3)ccc21 |  | 2.17
48 | N#Cc1nc(/C=C/c2ccc(F)cc2)oc1NCc1ccc(F)cc1 |  | 3.52
49 | C[n+]1ccc(/C=C/c2c[nH]c3ccccc23)cc1 | 10 µM (active) | 
